The record followed here is the supplement of paper PMC6555819.

In this test the test system is VDR:RXRa (NR concentration 270 nM, RXRa partner concentration 90 nM). The test is described as follows: PBM binding z-score (relative to random genomic background probes); higher = stronger binding; sequences stand for … in GC…GCGATTGACAGCGTAGAATGAAGG
As for the experimental part:
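Protein-binding microarray (Agilent 4x180K custom design, double-stranded 60-nt probes: 5' GC cap, 34-nt variable region, 24-nt constant primer region; full probe sequence given). Purified or IVT nuclear receptor:RXRα heterodimers (3:1 NR:RXRα, mostly 270:90 nM) or homodimers were incubated for 1 h in PBS with 2% milk and no ligand, then detected with Alexa488 antibodies. Fluorescence from o1-orientation probes (~5 replicates averaged) was converted to z-scores against 500 random hg19 background probes. Variable regions are seed direct-repeat (DR0–DR5) sites, all their single-nucleotide variants and half-site ablations.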
Regarding ACTCGGAAGACAAAGGTCAGAGCTACGCCAGTGA, the PBM binding z-score came out at 2.63. The value for CCTCCGAGGACAGAAGGTCAGAGCTGTCCGCTTT was 1.36. The value for ATACCAAGGTGATCGTGAGGTCGGTGATACTAAC was 0.863; that for CCTACTGGGCCAAGGCCATTGATCAGTCAAAGCA was -0.446.

For the sequence CGAACTAGGTCAGAACGGGACAGTGAAGGATGAT, the PBM binding z-score stood at 0.281. In turn, TCTATTAGTTGATAAGGGCAACCGAAACAGCGGA returned a PBM binding z-score of 0.713. The value for CAAACTAGGTCAAGATGTCAAAGTCCGCTTCCCG was 2.2; that for CAAACTAGGTCACCGGAAGTTCAAAGTCCGCATG was 6.24; that for CCTACTGGGCCAAAGGTCATTTATTCCAATGCTC was 4.34. Next, ACTTACGGATCAACGAGGTTATAGCACGCGTATA: 4.59; CGTCCAAGGGCATAGGAGGTCAGTGAAGACAGAT: 3.99. Regarding ACTATTAGTCGACTTAGGGCAACCGATACGACGC, the PBM binding z-score is -0.299. Next, ATCGAAAGGTCGAAGTTGAGTATACCCACCCGAA: 3.08. Next, TCTCGGAGGACAGGAAAGGTCAGAGCTCGACATC: 2.7; GCAGACAGGTGAGACGCAGGTAACTCAGGGTGGC: -0.432.

AGTCAAAGTTCATGACGAGGTAACGTAAAGCACG returned a PBM binding z-score of 4.64.

Regarding AGAACGAGCGCACGCTGAGTTGATAGCAGAGTAG, the PBM binding z-score was -0.801. The value for TAGCCTAGATCATTCAGGGGCCAGTATAGAAAGC was -0.321. The value for TCGAGTAGGTTACCACTGGGGCATTCAGCTTTCT was -0.368; that for GCATATAGGTAATGCAAGGTGAAAGTCCGATTGT was 0.358. The value for CTCGAAAGGTCGTGCTCAGGTGAGTAGACCAAAC was 3.08. CCGACTGGGGGAGAAAGGTTACCATACCATCCGG showed a PBM binding z-score of 1.42. The value for ACTATTAGTTGACTTAGGGCATCCGATACGACGC was 0.439; that for TAGCCTAGATCATTGGGCCAGTATAGTACGCATC was -0.685. Next, TCTTGTAGCTCAAAGGTTAAGAAAGCCGAAGCCT: 0.581. Next, TGAATGAGGTTATAAGATCAGGGATCGTTGCAAA: 0.956; AAATGTAGGTTATCGGGTCATTCAGTTTGCGCAT: 5.22; AATACATGGTCACTAGGCCAGAGTAGGTACGAAT: -0.0294. For TAAGACAGGTGAAGGTAACTCAGGTACGCAGTCG, the PBM binding z-score was found to be 0.46. The value for GCTGCTAGGCCAGGTTGGTCAGCTAACGGGTACG was -1.03. The value for TGTTGTAGATCAAGCAGGTTAAGAAAGCCTGAGT was 0.0987; that for ATCTCTAGGTAAAAGTTCAGTGAGTCCCGAGGAT was 2.09. Next, CGTCCAAGTTCAGCAGGTCAGTGAAAGCGACGTG: 2.86; AAATGTAGGTTAGCTGGGGTCATTCAGACTAGGC: 6.03. As for CCTCGGAGGGCAACAGGAGGTCAGAGCTGCCAGA, the PBM binding z-score was 3.12.

ATCGAAGGGTCGACGAGGTGAGTATACACCGTTT gave a PBM binding z-score of 4.01. The value for TCTTGTAAATCAATAGAGGTTAAGAAAGTGCGCT was 1.98. The value for CCGACTGGGACATAAGGTTACCATAAGCCAGCCC was 0.181; that for TCTTGTAGATCAAGCAGGTTAATAAAGCCTGAGT was 0.675; that for GCTATTAGTTGAAAGGGTAACCGAATGATTCTCG was 0.289.
